In PubChem BioAssay AID504444 (National Center for Advancing Translational Sciences (NCATS), 2011):
In all, about 360,000 compounds went through this assay and about 7,500 (2.1%) were called active. Roughly 20% stayed inconclusive and do not appear here. What follows is part of a selection rich in actives, with near analogues and random picks from the rest. Unmarked numbers belong to inactive results. Calls follow the shape of the dose curve; as a rule, active = well fitted inhibition curve with a large enough effect; inconclusive = small, poorly fitted or top-dose-only effect, or effect the other way; inactive = flat fitted curve, though single readings scatter.

Experiment: Nrf2 qHTS screen for inhibitors; also: nearly all actives have a fitted effect of over 60% in size
Details: A549 ARE-Fluc reporter, luciferase luminescence, 18-24 h; series mostly up to 46 µM; activity change, negative = inhibition: at the top concentration
Summary of the method: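 Quantitative HTS in A549 cells stably bearing an antioxidant response element-firefly luciferase construct. Inhibition of Nrf2-driven transcription was scored by luminescence after 18-24 h of compound exposure at 37 °C.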
% is scaled to controls: 0 for no effect and ±100 for the full control effect; potency is read from the fitted curve at half-maximal effect.

SMILES	activity change, negative = inhibition	Potency
COc1ccc(/C=C/C(=O)OCC(=O)N2CCN(S(=O)(=O)c3ccc(C)cc3C)CC2)cc1OC	0.413%	–
CNC(=O)N1c2ccccc2C=Cc2ccccc21	2.79%	–
COCCOC(=O)C1=C(C)NC(=O)NC1c1ccc(Cl)cc1 (stereo not given)	-1.05%	–
O=C(NCc1ccccc1CN1CCCC1)C1CCN(S(=O)(=O)c2ccc(Cl)cc2)CC1	13.4%	–
CCc1ccc(Oc2coc3cc(OC(=O)c4cc5ccccc5oc4=O)ccc3c2=O)cc1	–	4.61 µM (active)
CC(C)(C)c1ccc(Oc2ccc(N)cc2)cc1	–	4.11 µM (active)
O=C(c1ccccc1)N1CCN(C(=O)c2cc3nc(-c4ccccc4)cc(C(F)(F)F)n3n2)CC1	–	25.9 µM (active)
COc1ccccc1CNC(=O)c1ccc(CS(=O)(=O)c2ccccc2)o1	0.412%	–
Cc1cc2c(s1)c1cnn(Cc3cc(F)c(Cl)cc3Cl)c(=O)c1n2C	5.03%	–
Cc1cc(-c2ccc(C)c(S(=O)(=O)NCCCN(Cc3ccccc3)C(C)C)c2)on1	2.12%	–
COc1ccc(C2=NC(c3ccncc3)=Nc3ccc(Br)cc3N2)cc1	-17.2%	–
Cc1onc(-c2c(Cl)cccc2Cl)c1C(=O)NNC(=O)c1c(-c2c(Cl)cccc2Cl)noc1C	-4.18%	–
CC(Nc1ncnc2ccc(-c3ccc4c(c3)OCO4)cc12)c1ccco1 (stereo not given)	-6.5%	–
Cc1ccccc1NC(=O)NNC(=O)OC(C)(C)C	4.49%	–
COC(=O)c1c(NC(=O)CCN2CCOCC2)sc2c1CCCC2	7.94%	–
CCCCn1c(SCc2ncc(-c3ccccc3)o2)nc2cc(S(N)(=O)=O)ccc21	–	14.6 µM (active)
Cc1ccc(C)c(N2CCN(Cc3nnc(-c4ccccc4)o3)CC2)c1	0.374%	–
CN(CC(=O)Nc1ccc(Cl)cc1)CC(=O)Nc1cccc2ccccc12	-8.71%	–
Cc1cccc(CSc2nc3ccncc3n2Cc2ccc(C(=O)O)cc2)c1	6.25%	–
Cc1cc(C(=O)OCC(=O)Nc2nccs2)c2ccccc2n1	19.8%	–
CCOC(=O)c1c(C)[nH]c(C)c1S(=O)(=O)N1CCC(C(=O)Nc2ccc(C)c(Cl)c2)CC1	-27.4%	–
COc1ccc(C)cc1NC(=O)COCc1cc(-c2cccs2)on1	-15.1%	–

SMILES	activity change, negative = inhibition	Potency
O=C(CN1C(=O)NC2(CCCCCC2)C1=O)NCc1ccc(F)cc1	-6.21%	–
COc1cccc(/C=N/Nc2ccc(S(=O)(=O)Nc3ccccc3C(=O)O)cc2[N+](=O)[O-])c1O	-6.93%	–
CN[C@H](C(=O)NC[C@H]1O[C@@H](n2cnc3c(N)ncnc32)[C@H](O)[C@@H]1O)[C@@H](C)OCc1ccccc1	-9.95%	–
Cc1cccc2nc(-c3ccc(Cl)s3)c(Nc3ccc4c(c3)OCCO4)n12	-12.5%	–
Cc1ccc(C)c(S(=O)(=O)N2CCN(c3ncnc4sccc34)CC2)c1	–	18.4 µM (active)
COc1ccc(CCNC(=O)c2ccc(CS(=O)(=O)c3ccc(Br)cc3)o2)cc1OC	–	4.11 µM (active)
O=C(CCN1c2ccccc2Sc2ccccc21)Nc1ccccc1	-4.56%	–
Cc1ccc2[nH]c(C)c(CCNC(=O)NC3CCCCC3)c2c1	–	20.6 µM (active)
O=C(COc1ccc(Cl)cc1)Nc1ccc(-c2nc3cc(Cl)ccc3o2)c(O)c1	5.35%	–
CCOCCCNC(=O)c1cn(CC)c2ccc(S(=O)(=O)N3CCc4ccccc4C3)cc2c1=O	-18.4%	–
Cc1ccc(NS(=O)(=O)c2cccs2)cc1S(=O)(=O)N1CCCCCC1	–	7.31 µM (active)
COc1ccccc1NC(=O)Nc1nc(CC(=O)Nc2ccccc2F)cs1	-11.4%	–
Cc1cc(C2=NNC(=Nc3ccc(S(=O)(=O)N4CCOCC4)cc3)SC2)c(C)n1CC1CCCO1 (stereo not given)	14%	–
CCOC(=O)c1ccc(NC(=O)c2nc[nH]c2C(=O)NCc2ccccc2)cc1	-19.4%	–
Cc1ccc2ccc3c(c2n1)NS(=O)(=O)c1ccccc1-3	–	20.6 µM (active)
CCCOc1ccc(Cc2c(O)nc(SC)[nH]c2=O)cc1C	3.9%	–
COc1ccc(-c2ccc3c(c2)C2CC3CCN2CCC#N)cc1 (stereo not given)	0.991%	–
CC(C)Cc1ccc(S(=O)(=O)N2CCN(C(=O)c3ccco3)CC2)cc1	–	18.4 µM (active)
CCCCn1c(SCC(=O)N2CCC(C(=O)OCC)CC2)nc2cc(S(N)(=O)=O)ccc21	-3.7%	–
COc1ccccc1C(=O)Nc1ccccc1C(=O)Nc1ccccc1	-15.1%	–
O=C(C[C@H]1C[C@H](C(=O)N2CCOCC2)[C@@]2(CCC3CCCC3)c3[nH]c4ccc(Cl)cc4c3CCN2C1=O)NCc1ccco1	–	20.6 µM (active)
Cn1c(CNC(=O)c2ccco2)nnc1SCC(=O)N1CCN(c2ccccc2)CC1	-11.5%	–

SMILES	activity change, negative = inhibition	Potency
CCn1c2ccccc2c2nnc(SCC(=O)O)nc21	7.55%	–
NC(=O)c1ncn([C@@H]2O[C@H](CNCc3cnc(N4CCOCC4)s3)[C@@H](O)[C@H]2O)n1	-1.58%	–
CCOC(=O)CCC(NC(=O)c1ccc(CNc2nc3cc(C(F)(F)F)ccc3nc2C(=O)OCC)cc1)C(=O)OCC (stereo not given)	-15.4%	–
Cc1ccccc1-c1cc(C(=O)NCC2CC2)n(CC2CC(c3cccnc3)=NO2)n1 (stereo not given)	-9.82%	–
Cc1cc(C)cc(OCC(=O)Nc2ccc(N3CCOCC3)cc2N2CCOCC2)c1	-24.6%	–
CCc1ccc(C2C(C(=O)Nc3ccccc3)=C(C)Nc3c(C(=O)Nc4ccc(C)cc4)cnn32)cc1 (stereo not given)	-7.44%	–
Cc1cccc(CC2(O)C(=O)Nc3ccccc32)n1 (stereo not given)	-21.7%	–
O=[N+]([O-])c1cc(S(=O)(=O)Nc2cccc(Cl)c2)ccc1N=Nc1c(O)[nH]c2ccccc12	–	20.6 µM (active)
CCn1cc(NC(=O)Nc2ccc(OC)c(OC)c2)c(C(N)=O)n1	3.77%	–
COc1ccc(-c2csc(N3CCN(Cc4ccc5c(c4)OCO5)CC3)n2)cc1	-26.4%	–
Cc1cc(C)cc(NS(=O)(=O)c2ccc(Oc3ncc(C(F)(F)F)cc3Cl)cc2)c1	–	4.11 µM (active)
CCOc1cc(C2C(C(=O)OC)=C(C)NC3=C2C(=O)c2ccccc23)ccc1O (stereo not given)	8.61%	–
COc1ccc(CCC(=O)c2ccc(OC)cc2)cc1	5.47%	–
COc1cccc(N2CCN(S(=O)(=O)c3cc(Br)cc4c3N(C(=O)C3CC3)CC4)CC2)c1	-6.76% [at 9.27 µM]	–
CCN(CC)S(=O)(=O)c1ccc(C(=O)N=c2sc3cccc(OC)c3n2C)cc1	8.13%	–
COc1ccc(CC(=O)N/N=C(\C)c2ccccn2)cc1	–	14.6 µM (active)
NCCCNC(=S)NCCCN(Cc1ccc(Cl)cc1)c1ccc(Br)cn1	22.6%	–
O=C(O)CC/C(=N\NC(=O)c1ccc(F)cc1)c1ccc(Br)cc1	7.74%	–
NS(=O)(=O)c1ccc(NC(=O)CSc2nnc3c(n2)[nH]c2ccccc23)cc1	20.7%	–
CCC1CCCCN1Cc1c(O)ccc2c(=O)c(Oc3ccccc3Cl)c(C(F)(F)F)oc12 (stereo not given)	1.23%	–
CCNS(=O)(=O)c1ccc(CCC(=O)N2CCN(c3ccc(OC)cc3)CC2)cc1	0.623%	–
